Data from PubChem BioAssay (NCI).
The panel holds about 79,000 compounds, 15% with a hit somewhere; the sample as a whole holds those more often. Rule as the data show it: active = growth inhibition above about 70%; inactive = the rest. Where a SMILES comes first, the peptide text is derived from it. [ ]: non-standard residue; d: D form. The star is where a group is joined. Cbz = O=C(OCc1ccccc1)*; Nva = CCC[CH](N)C(=O)O

How the values were obtained:
[1] = NCI Yeast Anticancer Drug Screen. Data for the rad50 strain (AID 155);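 also: 0% = growth of vehicle-only cultures of the same strain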; conditions: S. cerevisiae rad50 strain growth inhibition; at 50.0 µM; stronger effect = higher value
How it was run: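 Cells are treated with compound, grown, and their growth is then scored against vehicle-only cultures of the same repair-deficient yeast strain.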

[2] = NCI Yeast Anticancer Drug Screen. Data for the mec2-1 strain (AID 157); conditions: S. cerevisiae mec2-1 strain, at 50.0 µM, stronger effect = higher value
How it was run: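 Cells of the genetically defined mec2-1 yeast strain are incubated with test compound. Inhibition of growth is calculated against vehicle-treated controls.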

[3] = NCI Yeast Anticancer Drug Screen. Data for the sgs1 mgt1 strain (AID 161);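 also: 0% = growth of cultures given vehicle only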; conditions: S. cerevisiae sgs1 mgt1 strain, at 50.0 µM, stronger effect = higher value
How it was run: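 Genetically altered yeast, compound exposure, growth inhibition relative to vehicle.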

[4] = NCI Yeast Anticancer Drug Screen. Data for the cln2 rad14 strain (AID 165);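 also: 0% = growth equal to vehicle treated cultures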; conditions: S. cerevisiae cln2 rad14 strain, at 50.0 µM, stronger effect = higher value
How it was run: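 The screen exposed genetically defined yeast (cln2 rad14) to test compounds and scored growth inhibition relative to vehicle-treated controls.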

[5] = NCI Yeast Anticancer Drug Screen. Data for the bub3 strain (AID 167); conditions: S. cerevisiae bub3 mutant strain, at 50.0 µM, stronger effect = higher value
How it was run: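 Part of a panel of yeast mutants defective in DNA damage repair or cell cycle regulation. Each strain is grown with compound, and inhibition is calculated relative to solvent-treated cultures.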

[6] = NCI Yeast Anticancer Drug Screen. Data for the mlh1 rad18 strain (AID 175); conditions: S. cerevisiae mlh1 rad18 strain growth inhibition; at 50.0 µM; stronger effect = higher value
How it was run: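 Compound-treated yeast growth, normalised to vehicle controls. Strain bears defined DNA repair mutations.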

Measured: growth inhibition

c1ccc(SCCc2ccncc2)cc1
inactive: [1] 25.1% | [2] 23.8% | [3] 29.7% | [4] -9.65% | [5] 3.85% | [6] 19.6%

CC(C)(C)CC(C)(O)COC(=S)S (configuration not stated)
inactive: [1] -10.5% | [2] -18% | [3] 1.65% | [4] -11.2% | [5] -7.45% | [6] 0.55%

Cc1ccc(C(C(=O)O)C(Cl)(Cl)Cl)cc1 (configuration not stated)
inactive: [1] 6.7% | [2] -11% | [3] -0.75% | [4] 0.7% | [5] -6.45% | [6] 4.65%

Cc1cc(C)c(S(N)(=O)=O)c(C)c1
inactive: [1] -1.2% | [2] -16.6% | [3] -28.2% | [4] -5.4% | [5] -15.1% | [6] -0.8%

Nc1ccc2nc3c4ccccc4c(O)n3nc2c1
inactive: [1] -18.5% | [2] -9.15% | [3] -18.6% | [4] -47.9% | [5] -6.2% | [6] 14.6%

C[N+]1(C)CCC(c2ccccc2)(c2ccccc2)/C(=C2/C(=O)C(c3ccccc3)(c3ccccc3)CC[N+]2(C)C)C1
inactive: [1] -4.55% | [2] -7.9% | [3] 0.75% | [4] 35% | [5] -32% | [6] -20.8%

Cc1ncc(CO)c(/C=N\Nc2ccc([N+](=O)[O-])cc2[N+](=O)[O-])c1O
inactive: [1] -21.4% | [2] 19.2% | [3] 9.7% | [4] -17.7% | [5] 11.3% | [6] 13.9%

O=S1(=O)CCC(Br)c2ccccc21 (configuration not stated)
inactive: [1] -5% | [2] -0.25% | [3] 0.4% | [4] -38.5% | [5] 8.6% | [6] -12.5%

CC(=O)Oc1ccc2c(OC(C)=O)c(C)cc(OC(C)=O)c2c1
inactive: [1] 26.3% | [2] 5.6% | [3] 20.9% | [4] 3.8% | [5] 19.1% | [6] 24.4%

CC(C)(C)[Si](C)(C)Oc1cc(CO)cc2c1cc(=N)o[n+]2[O-]
inactive: [1] -27.6% | [2] -12.9% | [3] -23.2% | [4] -30.9% | [5] -1.15% | [6] -31.2%

CCOC(=O)C1Cc2c(n(C3CCCCC3)c(=O)n(C)c2=O)OC1c1ccccc1 (configuration not stated)
inactive: [1] 14.4% | [2] -5.15% | [3] -7% | [4] 16.1% | [5] 2.55% | [6] -8.05%

CC(=O)COc1ccccc1[N+](=O)[O-]
inactive: [1] 9.65% | [2] 0% | [3] 8.15% | [4] 8.95% | [5] 1.3% | [6] 15.8%

CCOC(=O)C1Cc2ccccc2OC1=O (configuration not stated)
inactive: [1] -9.4% | [2] -15.2% | [3] 20.4% | [4] 12.8% | [5] 9.55% | [6] 3.85%

CSCSCC(CO)NC(=O)/C(C)=C\c1c(C)[nH]c(=O)[nH]c1=O (configuration not stated)
inactive: [1] -3.35% | [2] -2% | [3] -2.35% | [4] -7% | [5] 8.4% | [6] -13.1%

C=CCOC(=O)OC(C)C(=O)OCC=C (configuration not stated)
inactive: [1] 27% | [2] 13.1% | [3] 15.4% | [4] 7.55% | [5] -2.25% | [6] -2.5%

C[n+]1ccc(/C=C/c2ccc(O)c3ncccc23)c2cccc(O)c21
inactive: [1] 38.5% | [2] 41.8% | [3] 37.9% | [4] 7.75% | [5] 5.4% | [6] 44.9%

CC(Br)C(=O)NCC(=O)NCC(=O)O (configuration not stated)
inactive: [1] 31.9% | [2] -14.9% | [3] -4.2% | [4] 16.4% | [5] 16.9% | [6] -4.75%

CCCCCCC1(/C=C\c2ccccc2Cl)OCCO1
inactive: [1] 37.6% | [2] 31.5% | [3] 37.5% | [4] -9.6% | [5] 16.9% | [6] 23.3%

CCCC(NC(=O)OCc1ccccc1)C(=O)NC(CO)C(=O)O (configuration not stated) (Cbz-[Nva]-Ser-OH; configuration not given here)
inactive: [1] 24.6% | [2] 4.15% | [3] 9.05% | [4] 26.6% | [5] 8.25% | [6] 8.05%

O=C(Oc1ccc(OC(=O)c2ccc([N+](=O)[O-])cc2)cc1)c1ccccc1
inactive: [1] 9.85% | [2] -2.25% | [3] -1.4% | [4] 26.4% | [5] -3.05% | [6] 5.25%

c1ccnnc1
inactive: [1] 15.9% | [2] -29% | [3] 4.8% | [4] -10.2% | [5] -0.4% | [6] 4.25%

CCCCCCCCCCCC(=O)OC(C)CO (configuration not stated)
inactive: [1] -3.9% | [2] -10.9% | [3] -3.7% | [4] -32.9% | [5] -1.45% | [6] 17.1%

C=CC[N+]12CC=C3COC(=O)C(C)(O)C(C)(O)C(C)C(=O)OC(CC1)C32 (configuration not stated)
inactive: [1] 0.4% | [2] -0.2% | [3] 0.4% | [4] -25.9% | [5] -3.55% | [6] -5.65%

CCOC(=O)C1C(c2ccccc2)ON(c2ccccc2)C1c1cccc([N+](=O)[O-])c1 (configuration not stated)
inactive: [1] 22.2% | [2] 3.9% | [3] -4.05% | [4] -11.5% | [5] 3.3% | [6] 1.65%

COc1ccccc1CC(=O)C(O)(C(F)(F)F)C(F)(F)F
inactive: [1] -37.5% | [2] -36.3% | [3] -18.9% | [4] -28.6% | [5] -5.9% | [6] -26.9%

CC(=O)OCCOCNC(=S)N/N=C/c1ccc(Br)s1
inactive: [1] 15.3% | [2] -8.3% | [3] 20.1% | [4] 28.1% | [5] 9.2% | [6] -0.8%

CC(O)(CNS(=O)(=O)c1ccccc1)c1ccccc1 (configuration not stated)
inactive: [1] 14.2% | [2] 8.8% | [3] 0.6% | [4] -36.9% | [5] -31.2% | [6] -16.6%

O=c1[nH][nH]c(=O)c2c1ncn2Cc1ccccc1
inactive: [1] 34.9% | [2] -17% | [3] 1.7% | [4] -49.5% | [5] -14.9% | [6] -25.5%

COc1ccccc1NC(=O)OCc1ccco1
inactive: [1] 2.55% | [2] -6.9% | [3] 28.6% | [4] -65.2% | [5] 3.35% | [6] 6.85%

O=C1c2ccccc2C(=C(c2ccccc2)c2ccccc2)c2ccccc21
inactive: [1] 29.1% | [2] -19.5% | [3] -10.3% | [4] 10.6% | [5] 5.35% | [6] -4.75%

CC(C)C(N)=O
inactive: [1] 5.1% | [2] -0.1% | [3] -7.15% | [4] -3% | [5] 12.1% | [6] -9.25%

Cc1nsc2[nH]c(=O)n(Nc3ccc(O)cc3)c(=O)c12
inactive: [1] -13.6% | [2] 1.1% | [3] -18.7% | [4] 8.75% | [5] 5% | [6] -4.9%

Fc1ccc(N2CSC(=S)N(c3ccc(F)cc3F)C2)c(F)c1
inactive: [1] 8.95% | [2] -5.7% | [3] 31.5% | [4] 6.8% | [5] 28.9% | [6] 18.8%

CN1OC(CO)CC12C1CC3CC(C1)CC2C3 (configuration not stated)
inactive: [1] -41% | [2] -19.1% | [3] -53.5% | [4] -3.4% | [5] -42.7% | [6] -53.8%

O=C1OC(=O)C2C1C1(Cl)CC2(Cl)C(Cl)=C1Cl (configuration not stated)
inactive: [1] -3.05% | [2] -31.8% | [3] 2% | [4] -30.8% | [5] -23.1% | [6] -18.6%

CC(C)c1cccc(C(C)(C)C)n1
inactive: [1] 16.1% | [2] 30.5% | [3] -2.7% | [4] -3.65% | [5] 0.3% | [6] 11.1%

NC(=O)CCCCCCCC(=O)O
inactive: [1] -0.9% | [2] -5.7% | [3] -13.4% | [4] 1.45% | [5] -10.6% | [6] -22.9%

CC1=CC(=O)C(C(C)C)=CC1=Nc1ccc(N(C)C)cc1
inactive: [1] -24.9% | [2] -26.3% | [3] -12.4% | [4] -33% | [5] 42.4% | [6] -12.3%

Cc1ccc(N=NNc2ccccc2)cc1
inactive: [1] -7.7% | [2] -8.05% | [3] -7.65% | [4] -13.9% | [5] -11.3% | [6] -7.6%

O=C(CBr)c1c2c(cc3c1CCCC3)CCCC2
inactive: [1] 1.75% | [2] -1.35% | [3] -2.05% | [4] -4.9% | [5] 33% | [6] -16.6%

Cc1n(C)c(=O)c2ccccc2[n+]1C
inactive: [1] 5.35% | [2] 5.75% | [3] -7% | [4] -3.3% | [5] 1.95% | [6] 6.4%

COc1cc(/C=C\C(=O)c2cccc([N+](=O)[O-])c2)cc(OC)c1OC
inactive: [1] 20.4% | [2] 30.1% | [3] 13.9% | [4] 12.5% | [5] 29.1% | [6] 20.7%
